Structures can show the parent of a compound that is named as a salt.
What was measured:
Conditions in all cases: treatment time: 24 h
HepG2-ACTB-RAB5A = assay: lowest phenotypically active concentration; higher = less potent
How it was run: (§1)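 Cells from fifteen gene-edited reporter lines (A549, HepG2 and WPMY1) were treated for 24 h at 0.3, 1, 3 or 9 µM and imaged live, four wells per condition. Features were normalised per well to solvent control wells. A condition deviated if ≥3 of 4 wells passed the 95th percentile of control Euclidean distances and was reproducible if its median replicate Pearson correlation beat the 95th percentile of non-replicates; phenotypic activity needed both.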

HepG2-CANX-COX4 = assay: as above
How it was run: as §1

HepG2-TP53BP1-CLTA = assay: as above
How it was run: as §1

HepG2-TUBA1B-RELA = assay: as above
How it was run: as §1

WPMY1-ACTB-RAB5A [1] = assay: as above
How it was run: as §1

WPMY1-CANX-COX4 = assay: as above
How it was run: as §1

WPMY1-GM130-SQSTM1 = assay: as above
How it was run: as §1

WPMY1-TP53BP1-CLTA = assay: as above
How it was run: as §1

WPMY1-TUBA1B-RELA = assay: as above
How it was run: as §1

WPMY1-ACTB-RAB5A [2] = assay: phenotypically active (imaging signature differs from DMSO and reproducible) at any of 0.3-9 uM (binary (1 = active, 0 = inactive)); higher = active
How it was run: as §1

| Structure (SMILES) | lowest phenotypically active concentration (HepG2-ACTB-RAB5A) [µM] | lowest phenotypically active concentration (HepG2-CANX-COX4) [µM] | lowest phenotypically active concentration (HepG2-TP53BP1-CLTA) [µM] | lowest phenotypically active concentration (HepG2-TUBA1B-RELA) [µM] | lowest phenotypically active concentration (WPMY1-ACTB-RAB5A [1]) [µM] | lowest phenotypically active concentration (WPMY1-CANX-COX4) [µM] | lowest phenotypically active concentration (WPMY1-GM130-SQSTM1) [µM] | lowest phenotypically active concentration (WPMY1-TP53BP1-CLTA) [µM] | lowest phenotypically active concentration (WPMY1-TUBA1B-RELA) [µM] | phenotypically active (WPMY1-ACTB-RAB5A [2]) |
| --- | --- | --- | --- | --- | --- | --- | --- | --- | --- | --- |
| CC(C)n1c(/C=C/[C@@H](O)C[C@@H](O)CC(=O)O)c(-c2ccc(F)cc2)c2ccccc21.CC(C)n1c(/C=C/[C@H](O)C[C@H](O)CC(=O)O)c(-c2ccc(F)cc2)c2ccccc21 [Fluvastatin sodium] | 1 | 1 | 1 | 1 | ≤ 0.3 | 1 | ≤ 0.3 | 1 | 1 | 1 (active) |
| Cc1ccc(/C(=C/CN2CCCC2)c2cccc(/C=C/C(=O)O)n2)cc1 [acrivastine] | 3 | 9 | 9 | 1 | 1 | 1 | 1 | 9 | 1 | 1 (active) |
| Nc1nc(Cl)nc2c1ncn2[C@H]1C[C@H](O)[C@@H](CO)O1 [cladribine] | ≤ 0.3 | ≤ 0.3 | ≤ 0.3 | ≤ 0.3 | 1 | 9 | 3 | 1 | 1 | 1 (active) |
| Nc1nccc2c1ncn2[C@@H]1C=C(CO)[C@@H](O)[C@H]1O [3-Deazaneplanocin A hydrochloride] | 1 | ≤ 0.3 | 1 | 1 | 1 | 1 | 1 | 3 | 1 | 1 (active) |
| Cc1ccc(-n2nc(C(C)(C)C)cc2NC(=O)Nc2ccc(OCCN3CCOCC3)c3ccccc23)cc1 | 1 | 3 | 3 | ≤ 0.3 | 3 | 1 | 1 | 9 | 1 | 1 (active) |
| COc1cccc(-c2cc(F)ccc2[C@H]2Cc3nc(N)nc(C)c3C(=O)N2)n1 | ≤ 0.3 | ≤ 0.3 | ≤ 0.3 | ≤ 0.3 | ≤ 0.3 | ≤ 0.3 | ≤ 0.3 | ≤ 0.3 | ≤ 0.3 | 1 (active) |
| CCc1cccc(CC)c1NC(=O)N1Cc2[nH]nc(NC(=O)c3ccc(N4CCN(C)CC4)cc3)c2C1 | ≤ 0.3 | ≤ 0.3 | ≤ 0.3 | ≤ 0.3 | 1 | 1 | 1 | 1 | 1 | 1 (active) |
| CN[C@H]1CC[C@@H](c2ccc(Cl)c(Cl)c2)c2ccccc21 [sertraline] | 3 | 9 | 3 | 3 | 3 | 3 | 3 | 3 | 3 | 1 (active) |
| Cc1c(NC(=O)OC[C@@H]2COCCN2)cn2ncnc(Nc3ccc4c(cnn4Cc4cccc(F)c4)c3)c12 | 3 | 9 | 3 | 1 | 3 | 3 | 9 | 9 | 3 | 1 (active) |
